The experiment in a line: NCI Yeast Anticancer Drug Screen. Data for the sgs1 mgt1 strain (AID 161).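 Note: 0% = growth of cultures given vehicle only.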 Particulars: S. cerevisiae sgs1 mgt1 strain, stronger effect = higher value. As for the experimental part: Growth inhibition of yeast strains with defined genetic alterations is measured as a screen for potential anti-cancer activity. Selected strains with alterations in DNA damage repair or cell cycle control were exposed to compounds and growth inhibition was measured relative to vehicle treated controls. The strain used in this assay is sgs1 mgt1

The mark [1] stands for this setting: at 5.0 µM (retest, dose inferred, filed as 0.5).
[2] abbreviates: at 50.0 µM (retest, dose inferred, filed as 5.0).

Where “and” joins values, the source holds several entries; their conditions need not be identical. Identical values can stand only once. Compounds without any hit were thinned out: in the full panel of roughly 79,000, 15% have a hit. More than one record can exist for a structure, and the calls need not agree. Calls of active or inactive are those of the source. Cut-off read from the data, not from the text of the source: active = growth inhibition above about 70%; inactive = the rest.

On to `O=C1C(=Cc2c[nH]c3ccccc23)C(=O)c2ccccc21`, for which the growth inhibition was -1% (inactive) under setting [1]; 91% (active) under setting [2]; 0.1% (inactive) and 71.1% (active) (at 50.0 µM).

`COC(=O)C(=O)C(C(=O)C(c1ccccc1)c1ccccc1)c1nc2n(c1O)/C(=N/C(=O)Nc1ccc(Cl)cc1)N=N2` (configuration not stated): the growth inhibition under setting [1] is 6% (inactive), the growth inhibition under setting [2] was 80% (active) and the growth inhibition (at 50.0 µM) is 85.7% (active).

With `Cc1ccc(S(=O)(=O)SC/C=C\CSS(=O)(=O)c2ccc(C)cc2)cc1`, the growth inhibition reads like this: under setting [1], 12% (inactive) and 67% (inactive); under setting [2], 95% (active) and 97% (active); (at 50.0 µM) 95.8% (active) and 76.7% (active).

As for `O=C(C(c1ccccc1)c1ccccc1)C(c1ccccc1)c1ccccc1`, the growth inhibition was -1% (inactive) under setting [1], -18% (inactive) under setting [2] and 4.8% (inactive) (at 50.0 µM).

For `OC(C/C=C/c1ccccc1)(c1ccccc1)c1ccccc1`, the growth inhibition runs as follows: under setting [1], 7% (inactive); under setting [2], 52% (inactive); (at 50.0 µM) 98.1% (active) and 98.2% (active).

With `O=C1OC(c2cccnc2)OC(c2ccccc2)=C1C(=O)c1ccccc1` (configuration not stated), the growth inhibition by setting is: under setting [1], 4% (inactive); under setting [2], 98% (active); (at 50.0 µM) 99.5% (active).

With `O=C1/C(=C/c2ccc(Cl)cc2)Sc2scc(-c3cccc([N+](=O)[O-])c3)[n+]21`, the growth inhibition runs as follows: under setting [1], 84% (active); under setting [2], 99% (active); (at 50.0 µM) 91.9% (active).

For `Nc1nc(Cl)cc(NCCCCCCCCCCNc2cc(Cl)nc(N)n2)n1`, the growth inhibition is -1% (inactive) under setting [1], 100% (active) under setting [2] and 0.05% (inactive) (at 50.0 µM).

`Nc1ccc2c(n1)NCC/C2=N\Nc1ccccc1`: the growth inhibition is -4% (inactive) under setting [1], 69% (inactive) under setting [2] and 79% (active) (at 50.0 µM).

Take `CN(C)C(=S)SC(=S)N(C)C`: the growth inhibition by setting is: under setting [1], 97% (active) and 94% (active); under setting [2], 99% (active); (at 50.0 µM) 99.2% (active).

In the case of `Nc1c2ccccc2nc2ccccc12`, the growth inhibition reads like this: under setting [1], 20% (inactive) and 18% (inactive); under setting [2], 73% (active) and 68% (inactive); (at 50.0 µM) 75.8% (active) and 74% (active).

As for `Oc1ccccc1C=Nc1ccccc1N=Cc1ccccc1O`, the growth inhibition was -12% (inactive) and -1% (inactive) under setting [1]; 76% (active) and 91% (active) under setting [2]; 67.8% (inactive) and 91.3% (active) (at 50.0 µM).

As for `CCCCCCC(CCCCCCCCCCC(=O)OCC(CC)CC)OC(=O)CC` (configuration not stated), the growth inhibition runs as follows: under setting [1], -4% (inactive); under setting [2], -23% (inactive); (at 50.0 µM) 7.4% (inactive).

Take `Nc1ccc2c(ccc3ccc4ccccc4c32)c1`: the growth inhibition reads like this: under setting [1], -8% (inactive); under setting [2], 98% (active); (at 50.0 µM) 97.8% (active).

These data come from PubChem BioAssay (NCI).
